{"source": "PubChem BioAssay (EPA / NIEHS)", "note": "Calls of active or inactive are those of the source. Rule for the calls: active = hit-call score of the fitted dose curve at least 0.9, where 1 is the maximum; inactive = score below 0.9.", "data": [{"experiment": "ATG_M_61_CIS: Attagene CIS-FACTORIAL HepG2 Assay for M61 Transcription Factor (Internal Marker) (AID 2282937)", "conditions": "HepG2 Attagene CIS-FACTORIAL M61 internal marker reporter; actives raise or lower the signal", "method": "ATG_CIS is a cell-based, multiplexed-readout assay that uses HepG2, a human liver cell line, with measurements taken at 24 hours after chemical dosing in a 24-well plate.ATG_M_61_CIS is one of 52 assay component(s) measured or calculated from the ATG_CIS assay. It is designed to make measurements of mRNA induction, a form of inducible reporter, as detected with fluorescence intensity signals by Reverse transcription polymerase chain reaction (RT-PCR) and Capillary electrophoresis technology.Data from the assay component ATG_M_61_CIS was analyzed into 1 assay endpoint. This assay endpoint, ATG_M_61_CIS, was analyzed with bidirectional fitting relative to DMSO as the negative control and baseline of activity. Using a type of inducible reporter, measures of mRNA for gain or loss-of-signal activity can be used to understand the background control at the transcription factor-level as they relate to the gene . Furthermore, this assay endpoint can be referred to as a secondary readout, because this assay has produced multiple assay endpoints where this one serves a background control function. To generalize the intended target to other relatable targets, this assay endpoint is annotated to the background measurement intended target family, where the subfamily is internal marker.\nHuman liver HepG2 cells are transiently transfected with multiple reporter transcription units (MRTUs) in 6-well plates using FuGene 6 reagent (Roche; 3 ml FuGene/1 mg DNA). The MRTU constructs are regulated by a cis-regulating element (promoter). […] A major difference between the CIS and TRANS system is that in CIS activities of endogenous TFs are measured, whereas the TRANS assay evaluates changes in activities of exogenous, chimeric NR-Gal4 proteins. […] At the end of 24 hour incubation, total RNA was isolated using TriZol reagent (Invitrogen). The isolated RNA is then reverse-transcribed using oligo(dT) primer and Mo-MLV reverse transcriptase (Invitrogen) with DNAse I (Ambion) treatment for 30 min. The one-tenth of the produced cDNA was amplified by PCR using Taq DNA polymerase (Invitrogen) and two reporter sequence-specific primers. The PCR products were fluorescently labeled by primer extension with 6-arboxyfluorescein (6-FAM) 5'-labeled reporter sequence-specific primer (2 min at 95 C, 20 s at 68 C and 10 min at 72 C) and these products were digested with 5U of HpaI (New England Biolabs) for 2h at 37 C. The fragments were purified using Qiaquick PCR columns (Qiagen), analyzed on an ABI 3130xL genetic analyzer (Applied Biosystems) with peak positions identified by using a set of X-rhodamine (ROX)-labeled MapMarker1000 molecular weight standards (BioVentures). The raw capillary electrophoresis data was processed using Attagraph software (Attagene).", "values": [{"smiles": "CC(C1CC1)C(O)(Cn1cncn1)c1ccc(Cl)cc1", "note": "(stereo not given)", "outcome": "inactive"}, {"smiles": "CCCCOC(=O)c1ccccc1C(=O)O", "outcome": "inactive"}, {"smiles": "CSC1=N[C@@](C)(c2ccccc2)C(=O)N1Nc1ccccc1", "outcome": "inactive"}, {"smiles": "C=C(C)[C@H]1Cc2c(ccc3c2O[C@@H]2COc4cc(OC)c(OC)cc4[C@@H]2C3=O)O1", "outcome": "inactive"}, {"smiles": "S=C1NCCN1", "outcome": "inactive"}, {"smiles": "CCOP(=O)(OCC)Oc1cc(C)nc(C(C)C)n1", "outcome": "inactive"}, {"smiles": "CC(C)=CC1C(C(=O)OCN2C(=O)C3=C(CCCC3)C2=O)C1(C)C", "note": "(stereo not given)", "outcome": "inactive"}, {"smiles": "CCOC(=O)CC(SP(=O)(OC)OC)C(=O)OCC", "note": "(stereo not given)", "outcome": "inactive"}, {"smiles": "CN(C)C(=O)Nc1cccc(C(F)(F)F)c1", "outcome": "inactive"}, {"smiles": "CC(=NC#N)N(C)Cc1ccc(Cl)nc1", "outcome": "inactive"}, {"smiles": "N#CSCSC#N", "outcome": "inactive"}, {"smiles": "COc1cccc(C(=O)NN(C(=O)c2cc(C)cc(C)c2)C(C)(C)C)c1C", "outcome": "inactive"}, {"smiles": "CNC(=O)ON=C(SC)C(=O)N(C)C", "outcome": "inactive"}, {"smiles": "CCC(=NOC/C=C/Cl)C1=C(O)CC(C2CCOCC2)CC1=O", "note": "(stereo not given)", "outcome": "inactive"}, {"smiles": "COP(=O)(NC(C)=O)SC", "note": "(stereo not given)", "outcome": "inactive"}, {"smiles": "CCCOc1nn(C(=O)NS(=O)(=O)c2ccccc2C(=O)OC)c(=O)n1C", "outcome": "inactive"}, {"smiles": "CON=C(C(=O)OC)c1ccccc1CON=C(C)c1cccc(C(F)(F)F)c1", "outcome": "inactive"}, {"smiles": "CCC(CC)Nc1c([N+](=O)[O-])cc(C)c(C)c1[N+](=O)[O-]", "outcome": "inactive"}, {"smiles": "CCCCN(CC)c1c([N+](=O)[O-])cc(C(F)(F)F)cc1[N+](=O)[O-]", "outcome": "inactive"}, {"smiles": "CC[C@H](C)[C@H]1O[C@]2(C=C[C@@H]1C)C[C@@H]1C[C@@H](C/C=C(\\C)[C@@H](O[C@H]3C[C@H](OC)[C@@H](O[C@H]4C[C@H](OC)[C@@H](NC)[C@H](C)O4)[C@H](C)O3)[C@@H](C)/C=C/C=C3\\CO[C@@H]4[C@H](O)C(C)=C[C@@H](C(=O)O1)[C@]34O)O2", "outcome": "inactive"}, {"smiles": "C[Si](Cn1cncn1)(c1ccc(F)cc1)c1ccc(F)cc1", "outcome": "inactive"}, {"smiles": "CSc1nc(NC(C)C)nc(NC(C)C)n1", "outcome": "inactive"}, {"smiles": "CCOP(=S)(Oc1cnc(C(C)(C)C)nc1)OC(C)C", "note": "(stereo not given)", "outcome": "inactive"}, {"smiles": "Cc1cc(C2CC2)nc(Nc2ccccc2)n1", "outcome": "inactive"}, {"smiles": "COc1cc(OC)nc(Sc2cccc(Cl)c2C(=O)O)n1", "outcome": "inactive"}, {"smiles": "CCOP(=S)(OCC)Oc1ccc([N+](=O)[O-])cc1", "outcome": "inactive"}, {"smiles": "CCOP(=S)(OCC)Oc1ccc2c(C)c(Cl)c(=O)oc2c1", "outcome": "inactive"}, {"smiles": "CCCCSP(=O)(SCCCC)SCCCC", "outcome": "inactive"}, {"smiles": "CCOP(=S)(OCC)OC(Cl)C(Cl)(Cl)Cl", "note": "(stereo not given)", "outcome": "inactive"}, {"smiles": "CSc1nnc(C(C)(C)C)c(=O)n1N", "outcome": "inactive"}, {"smiles": "CC(Oc1cccc(Cl)c1)C(=O)O", "note": "(stereo not given)", "outcome": "inactive"}, {"smiles": "CN(C)[C@@H]1C(=O)C(C(N)=O)=C(O)[C@@]2(O)C(=O)C3=C(O)c4c(O)cccc4[C@@](C)(O)[C@H]3[C@H](O)[C@@H]12", "outcome": "inactive"}, {"smiles": "CCc1cnc(C2=NC(C)(C(C)C)C(=O)N2)c(C(=O)O)c1", "note": "(stereo not given)", "outcome": "inactive"}, {"smiles": "CNc1cnn(-c2cccc(C(F)(F)F)c2)c(=O)c1Cl", "outcome": "inactive"}, {"smiles": "FC(F)C(F)(F)OCC(Cn1cncn1)c1ccc(Cl)cc1Cl", "note": "(stereo not given)", "outcome": "inactive"}, {"smiles": "CCNc1nc(Cl)nc(NC(C)(C)C#N)n1", "outcome": "inactive"}, {"smiles": "COc1ccc(C(=CC(=O)N2CCOCC2)c2ccc(Cl)cc2)cc1OC", "outcome": "inactive"}, {"smiles": "O=C(O)c1cc(Oc2ccc(C(F)(F)F)cc2Cl)ccc1[N+](=O)[O-]", "outcome": "inactive"}, {"smiles": "CN1COCN(Cc2cnc(Cl)s2)C1=N[N+](=O)[O-]", "outcome": "inactive"}, {"smiles": "CNC(=O)Oc1cccc2c1OC(C)(C)O2", "outcome": "inactive"}]}]}
